The list is not random: actives were taken first. Their share in the collection is about 12%.
BAZ2B inh: BAZ2B (human) inhibition; Q9UIF8; AlphaScreen BAZ2B-H3K14Ac peptide displacement; Potency, µM (titrated, usually from 114 µM), inactives show top-dose activity change, negative = inhibition, usual class: inhibitors; 360,000 tested, 4.4% active; AID 504333; also: % is scaled to controls: 0 for no effect and ±100 for the full control effect; nearly all actives have a fitted effect of over 60% in size
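Protein-peptide AlphaScreen: BAZ2B 50 nM, b-H3K14Ac 50 nM, 1x PBS pH 7.4 + 0.01% Tween-20. Preincubation 30 min RT; cpd 30 min RT (top 110 uM); beads 20 min RT, light-protected.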
Sfp PPTase inh: blocks B. subtilis Sfp PPTase activity; 310,000 tested, 3.5% active; AID 1490; Q9F4F7; Potency, µM, without a hit: largest response in the series, negative = inhibition, most hits filed as inhibitors; Biochemical Sfp PPTase activity, qHTS;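 also: the enzyme is Sfp with the accession as filed and its product quenches rhodamine fluorescence; 0% = enzyme reaction without inhibitor and -100% = no enzyme wells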
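Fluorescence-quenching assay: 15 nM Sfp-PPTase preincubated 15 min at room temperature with compound, then 5 uM rhodamine-CoA and 12.5 uM BHQ-2-labelled YbbR peptide added. Fluorescence (ex 525/em 598 nm) read at start and after 30 min; difference gives rate.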
G9a inh: G9a (human) methyltransferase inhibition; 350,000 tested, 8.8% active; G9a H3K9 monomethylation, AlphaScreen, 2 h; Potency, µM (series often up to 102 µM), for the others: at the highest dose activity, negative = inhibition, usual class: inhibitors; AID 504332; Q96KQ7; also: % is scaled to controls: 0 for no effect and ±100 for the full control effect; nearly all actives have a fitted effect of over 75% in size
Target sequence (Q96KQ7 913-1193 limits assumed): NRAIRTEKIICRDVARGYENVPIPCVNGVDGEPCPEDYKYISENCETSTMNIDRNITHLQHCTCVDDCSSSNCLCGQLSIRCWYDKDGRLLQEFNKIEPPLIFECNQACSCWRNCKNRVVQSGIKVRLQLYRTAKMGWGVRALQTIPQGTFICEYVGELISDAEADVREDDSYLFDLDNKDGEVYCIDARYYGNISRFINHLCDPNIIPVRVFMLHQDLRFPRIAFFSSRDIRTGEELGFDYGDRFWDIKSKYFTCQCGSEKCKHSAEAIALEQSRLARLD
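Signal arises when biotinylated H3K9 peptide, once monomethylated, bridges streptavidin donor and antibody-captured acceptor beads. Enzyme at 20 nM was preincubated 15 min with test compounds; peptide 500 nM and SAM 20 uM then reacted for 2 h.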
L3MBTL1 inh: L3MBTL1 (human) inhibition. 230,000 tested, 0.66% active. Q9Y468. AID 485360. AlphaScreen L3MBTL1–H3K9me1 peptide binding. Potency, µM (top dose mostly 57.1 µM), for inactives: at the top dose activity, negative = inhibition, actives largely listed as inhibitors; also: % is scaled to controls: 0 for no effect and ±100 for the full control effect; nearly all actives have a fitted effect of over 60% in size
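L3MBTL1 (50 nM) pre-complexed 30 min with biotinylated H3(1-15)K9me1 peptide (75 nM), then compounds added for 30 min at room temperature; AlphaScreen streptavidin donor/nickel chelate acceptor beads (10 ug/mL final) read after 30 min dark incubation.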
HP1b chromo inh: HP1-beta chromodomain-methylated histone interaction inhibition; 390,000 tested, 0.56% active; Potency, µM (series often up to 114 µM), without a hit: top-dose activity change, negative = inhibition, most hits filed as inhibitors; AlphaScreen HP1-beta / biotin-H3K9me3 peptide binding; also: nearly all actives have a fitted effect of over 70% in size
Target sequence (P83916 whole entry, looked up): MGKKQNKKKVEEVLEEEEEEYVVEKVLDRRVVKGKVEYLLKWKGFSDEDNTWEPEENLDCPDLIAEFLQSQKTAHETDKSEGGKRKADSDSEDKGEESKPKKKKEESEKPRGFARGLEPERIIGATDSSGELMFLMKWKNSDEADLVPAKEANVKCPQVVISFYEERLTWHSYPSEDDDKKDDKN
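Compound inhibition of the preformed complex between 50 nM HP1-beta and 50 nM biotinylated H3K9me3 peptide was read by AlphaScreen. Buffer was PBS pH 7.4 with 0.01% Tween-20. Incubations ran 30 min at room temperature, with 10 ug/mL donor/acceptor beads.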
JMJD2A Tudor inh: JMJD2A Tudor domain (human) inhibition; 390,000 tested, 4.4% active; AID 504339; O75164; Potency, µM (series often up to 114 µM), for the others: top-dose activity change, negative = inhibition, most hits filed as inhibitors; AlphaScreen JMJD2A-Tudor / H3K4me3 peptide binding; also: % is scaled to controls: 0 for no effect and ±100 for the full control effect; nearly all actives have a fitted effect of over 50% in size
An asterisk follows results filed as active; [ ] = another dose, or the depositor's remark. Calls follow the shape of the dose curve; as a rule, active = well fitted curve in the direction sought with a large enough effect; inconclusive = small, poorly fitted or top-dose-only effect, or another doubt; inactive = no such curve, though single readings can be large; an effect the other way counts as inactive or inconclusive. Potency is read from the fitted curve at half-maximal effect.

Screening CCN(C(=O)CSc1ncc(S(=O)(=O)c2ccc(C)c(Cl)c2)c(=O)[nH]1)c1cccc(C)c1 returned BAZ2B inh -8%, G9a inh 14%[59 µM], HP1b chromo inh 14%[57 µM] and JMJD2A Tudor inh -12%.
For CCCNC(=S)N1CCN(CC)CC1 the results were BAZ2B inh 50µM*, Sfp PPTase inh -25%, G9a inh 10µM*, L3MBTL1 inh -8%, HP1b chromo inh -53% and JMJD2A Tudor inh 1.8µM*.
COc1cc(-c2nc3ccccn3c2/N=C/c2cccc(OC)c2O)ccc1O was read as BAZ2B inh -15%, Sfp PPTase inh -11%, G9a inh 9%, HP1b chromo inh 20% and JMJD2A Tudor inh inconclusive.
`COc1ccc(-n2ncc3c(NCCCOC(C)C)ncnc32)cc1` gave BAZ2B inh 2%, G9a inh 4%[59 µM], HP1b chromo inh 40% and JMJD2A Tudor inh -20%.
For NC(=O)c1cc(-c2ccccc2)nc(N2CCOCC2)n1 the results were BAZ2B inh -2%, Sfp PPTase inh 10%, G9a inh 21%[59 µM], L3MBTL1 inh 1%, HP1b chromo inh 32% and JMJD2A Tudor inh 11%.
`Cc1ccc(S(=O)(=O)NC(Cc2ccccc2)C(=O)O)cc1` (centres undefined) gave BAZ2B inh -5%, Sfp PPTase inh 9%, G9a inh -31%, L3MBTL1 inh 3%, HP1b chromo inh 37% and JMJD2A Tudor inh 5%[57.1 µM].
CC(C)(C)C(=O)Nc1ccc2c(c1)C(=O)C(=O)c1ccccc1-2 was read as HP1b chromo inh 42% and JMJD2A Tudor inh 5%.
Screening Cc1ccc2nc(-c3cccc(N)c3)oc2c1 returned BAZ2B inh -7%, Sfp PPTase inh -1%, G9a inh 0%, HP1b chromo inh 29% and JMJD2A Tudor inh -10%.
`O=C(CCn1c2c(c3ccccc31)CCCC2)NNC(=O)c1ccc([N+](=O)[O-])cc1` gave BAZ2B inh -36%, Sfp PPTase inh -10%, G9a inh 16µM*, L3MBTL1 inh -1%, HP1b chromo inh -5% and JMJD2A Tudor inh -32%.
O=C(NN=C1CCCCCCCCCCC1)c1ccncc1 was read as BAZ2B inh inconclusive, Sfp PPTase inh -29%, G9a inh 12%[59 µM], HP1b chromo inh 38% and JMJD2A Tudor inh 28µM*.
Screening COc1cccc(NC(=O)CSc2nc(=O)[nH]c3c2CCCC3)c1 returned BAZ2B inh -4%, G9a inh 6%[59 µM], HP1b chromo inh 18% and JMJD2A Tudor inh -7%.
Screening CCc1ccc(NC(=O)C(C)Sc2nc(-c3ccco3)c(C#N)c(=O)[nH]2)cc1 (centres undefined) returned BAZ2B inh inconclusive, Sfp PPTase inh -11%, G9a inh 50µM*, HP1b chromo inh -13% and JMJD2A Tudor inh inconclusive.
Cc1ccc(CNc2nc(-c3ccco3)nn2S(=O)(=O)c2ccc3ccccc3c2)cc1 was read as BAZ2B inh inconclusive, G9a inh -31%[59 µM], HP1b chromo inh 5% and JMJD2A Tudor inh -16%.
CCOc1ccc(NC(=O)c2cnc(N3CCCC3)nc2C)cc1 was read as BAZ2B inh -1%, G9a inh 22%[59 µM], HP1b chromo inh 9% and JMJD2A Tudor inh -2%.
COc1ccccc1N=Nc1c(C)[nH][nH]c1=O was read as BAZ2B inh inconclusive, Sfp PPTase inh -19%, G9a inh 35µM*, HP1b chromo inh -3% and JMJD2A Tudor inh -28%.
